Experimental data from PubChem BioAssay (Tox21).
Records with an inconclusive call do not appear. Calls of active or inactive are those of the source. Unless noted, calls come from the whole dose curve; as a rule, active = well fitted curve in the direction sought with a large enough effect in the repeat runs; inconclusive = weak or mixed curves; inactive = no such curve, though single readings can be large; an effect the other way counts as inactive or inconclusive.

Tests used:
[1] = qHTS assay to identify small molecule agonists of the hypoxia (HIF-1) signaling pathway - cell viability counter screen (AID 1224844; calls by dose curve; note: nearly all actives have a fitted effect of over 50% in size)
In short: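 Same wells as the HIF-1 reporter screen; ME-180 cells carrying HRE-bla, 17 hr treatment at 37C; CellTiter-Glo luminescence read after 30 min at room temperature.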

[2] = qHTS assay to identify small molecule agonists of the hypoxia (HIF-1) signaling pathway (AID 1224846; active = well fitted activation curve with a large enough effect in the signal ratio in the repeat runs, not every such curve was filed as active; the % refers to the signal ratio)
In short: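 In ME-180 cells bearing an HRE-bla construct, 17 h treatment with DMSO-dissolved compounds at 37C was followed by CCF4-AM loading to quantify reporter induction.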

[3] = qHTS RealTime-Glo MT Cell Viability Assay in HepG2 cells - 24 hour (AID 1224867); note: nearly all actives have a fitted effect of over 50% in size
In short: (§1)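 Tox21 10K library screened in qHTS format on HepG2 cells carrying RealTime-Glo reagents. Compounds were added after a 5 h preincubation, and the luminescent signal from continuous culture was measured repeatedly during 40 h treatment.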

[4] = qHTS RealTime-Glo MT Cell Viability Assay in HEK293 cells - 32 hour (AID 1224868); note: top concentration of the series differs between compounds; nearly all actives have a fitted effect of over 50% in size
In short: (§2)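 Luminescence generated by NanoLuc from substrate produced by living HEK293 cells served as the viability signal. Each value reflects the reading at its stated time point during continuous 40 h compound exposure at 37 C.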

[5] = A CellTox Green Cytotoxicity Assay to monitor cytotoxicity in HEK293 cells - 0 hour (AID 1224869); note: nearly all actives have a fitted effect of over 50% in size
In short: (§3)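 Homogeneous no-lysis format: HEK293 cell suspension mixed with CellTox Green reagent, seeded, incubated 5 h at 37 C/5% CO2, then dosed by pintool with compound in DMSO.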

[6] = qHTS RealTime-Glo MT Cell Viability Assay in HepG2 cells - 40 hour (AID 1224870); note: nearly all actives have a fitted effect of over 50% in size
In short: (§4)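 HepG2 cells mixed with RealTime-Glo MT reagents (NanoLuc plus cell-permeant prosubstrate) were seeded at 600 cells/well, incubated 5 h at 37 C/5% CO2, then pinned with compounds in DMSO; nonlytic luminescence tracked viability during 40 h treatment.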

[7] = A CellTox Green Cytotoxicity Assay to monitor cytotoxicity in HEK293 cells - 40 hour (AID 1224871); note: nearly all actives have a fitted effect of over 45% in size
In short: as §3

[8] = qHTS RealTime-Glo MT Cell Viability Assay in HEK293 cells - 16 hour (AID 1224872)
In short: as §2

[9] = qHTS RealTime-Glo MT Cell Viability Assay in HepG2 cells - 8 hour (AID 1224873); note: nearly all actives have a fitted effect of over 55% in size
In short: as §4

[10] = qHTS RealTime-Glo MT Cell Viability Assay in HEK293 cells - 40 hour (AID 1224874); conditions: RealTime-Glo luminescence; max response: stronger effect = lower value; note: nearly all actives have a fitted effect of over 50% in size
In short: (§5)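 Measured as luminescence from the same continuously cultured HEK293 wells at successive time points (0, 8, 16, 24, 32, 40 h) after compound addition. Reagent present from seeding; dosing at 5 h; incubation 37 C.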

[11] = A CellTox Green Cytotoxicity Assay to monitor cytotoxicity in HEK293 cells - 24 hour (AID 1224875); note: series mostly up to about 77 µM; nearly all actives have a fitted effect of over 45% in size
In short: as §3

[12] = A CellTox Green Cytotoxicity Assay to monitor cytotoxicity in HepG2 cells - 16 hour (AID 1224876); note: nearly all actives have a fitted effect of over 45% in size
In short: (§6)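 Fluorescent DNA-binding dye, 600 HepG2 cells/well, 5 h preincubation then compound in DMSO; same plates read at 0–40 h, 37 C.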

[13] = qHTS RealTime-Glo MT Cell Viability Assay in HepG2 cells - 32 hour (AID 1224877); note: nearly all actives have a fitted effect of over 55% in size
In short: as §1

[14] = A CellTox Green Cytotoxicity Assay to monitor cytotoxicity in HepG2 cells - 24 hour (AID 1224878); note: nearly all actives have a fitted effect of over 45% in size
In short: as §6

[15] = A CellTox Green Cytotoxicity Assay to monitor cytotoxicity in HepG2 cells - 40 hour (AID 1224879); note: nearly all actives have a fitted effect of over 40% in size
In short: as §6

[16] = qHTS RealTime-Glo MT Cell Viability Assay in HEK293 cells - 0 hour (AID 1224880)
In short: as §5

[17] = qHTS assay to identify small molecule agonists of H2AX (AID 1224845; active = well fitted activation curve with a large enough effect in the signal ratio in the repeat runs, not every such curve was filed as active; the % refers to the signal ratio)
In short: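 Wild-type CHO-K1 cells plated overnight, then exposed 3 hr at 37C to compounds at 15 concentrations (0.76% DMSO). Lysed, then HTRF anti-pH2AX(S139)-cryptate/anti-H2AX-d2 detection after 24 hr at room temperature; emissions 665 and 620 nm.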

[18] = qHTS assay to identify small molecule antagonists of the estrogen related receptor (ERR) signaling pathway from Tox21 library (AID 1224848); note: nearly all actives have a fitted effect of over 50% in size
In short: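 Tox21 10K compounds in DMSO tested for ERR pathway antagonism in NTP's ERR cell line; 18 h, 37 C exposure; ONE-Glo luminescence.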

[19] = qHTS assay to identify small molecule agonists of the estrogen related receptor (ERR) signaling pathway from Tox21 library (AID 1224849; calls by dose curve; note: nearly all actives have a fitted effect of over 15% in size)
In short: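 Reporter cells (ERR, NTP source) treated with Tox21 10K compounds 18 h, 37 C. Readout: ONE-Glo luminescence, 30 min RT.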

[20] = qHTS assay to identify small molecule agonists of H2AX - cell viability counter screen (AID 1224847; calls by dose curve; note: top concentration of the series differs between compounds; nearly all actives have a fitted effect of over 30% in size)
In short: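 Counter-screen for viability: CellTiter-Glo ATP luminescence read after 3 h compound treatment (15-point titration, 0.76% DMSO final) of CHO-K1 cells at 37C, with 30 min room-temperature reagent incubation.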
% is set by controls: 0 for no effect and ±100 for the full control effect.

CN1CCN(c2cc3c(nn2)Oc2ccccc2N3C)CC1
inactive: activity change, negative = cytotoxicity [1] 1.97% [at 15.8 µM] | activation [2] 0.831% [at 15.8 µM] | activity change, negative = cytotoxicity [3] -0.547% [at 15.8 µM] | activity change, negative = cytotoxic [4] 1.71% [at 15.8 µM] | cytotoxicity [5] -3.85% [at 15.8 µM] | activity change, negative = cytotoxic [6] 1.01% [at 15.8 µM] | cytotoxicity increase [7] -14.2% [at 15.8 µM] | activity change, negative = cytotoxicity [8] 0.378% [at 15.8 µM] | viability change, negative = cytotoxic [9] -9.11% [at 15.8 µM] | max response [10] -0.461% | activity change [11] -12.9% [at 15.8 µM] | cytotoxicity increase [12] -0.721% [at 15.8 µM] | activity change, negative = cytotoxic [13] 3.07% [at 15.8 µM] | cytotoxicity [14] -2.46% [at 15.8 µM] | cytotoxicity increase [15] -1.51% [at 15.8 µM] | activity change, negative = cytotoxicity [16] -0.369% [at 15.8 µM]

Cc1cccc(C)c1NC(=O)CC12CCCN1CCC2
inactive: Potency [1] | Potency [17] | Potency [18] | outcome [19] | outcome [3] | Potency [4] | outcome [5] | Potency [6] | Potency [7] | Potency [8] | outcome [9] | max response [10] 5.91% | outcome [11] | Potency [13] | Potency [16]

C[C@H]1[C@H](NC(=O)/C(=N/OC(C)(C)C(=O)O)c2csc(N)n2)C(=O)N1S(=O)(=O)O (stereo in doubt)
inactive: Potency [1] | Potency [17] | outcome [3] | Potency [4] | outcome [5] | Potency [6] | Potency [7] | Potency [8] | outcome [9] | max response [10] 5.51% | outcome [11] | outcome [12] | Potency [13] | outcome [14] | Potency [15] | Potency [16]

CC(C)(C)c1ccc(-c2ccc(C(C)(C)C)cc2)cc1
inactive: Potency [1] | Potency [17] | Potency [18] | outcome [19] | outcome [3] | Potency [4] | outcome [5] | Potency [6] | Potency [7] | outcome [9] | max response [10] -2.15% | outcome [11] | outcome [12] | Potency [13] | outcome [14] | Potency [15] | Potency [16]

C[N+]12CCC(CC1)C(OC(=O)C(O)(c1ccccc1)c1ccccc1)C2 (stereo not given)
inactive: Potency [17] | outcome [20] | Potency [18] | outcome [19] | outcome [3] | Potency [4] | outcome [5] | Potency [6] | Potency [7] | Potency [8] | outcome [9] | max response [10] 4.99% | outcome [11] | outcome [12] | Potency [13] | outcome [14] | Potency [15] | Potency [16]

CCOc1ccccc1OCC
inactive: Potency [1] | outcome [2] | Potency [18] | outcome [19] | outcome [3] | Potency [4] | outcome [5] | Potency [7] | Potency [8] | outcome [9] | max response [10] 5.1% | outcome [11] | outcome [12] | Potency [13] | outcome [14] | Potency [15] | Potency [16]

Cc1ccc(C(=O)c2ccc(CC(=O)O)n2C)cc1
inactive: Potency [1] | Potency [17] | Potency [18] | outcome [19] | outcome [3] | outcome [5] | Potency [6] | Potency [7] | Potency [8] | outcome [9] | max response [10] 1.68% | outcome [11] | Potency [13] | Potency [16]

CC1=NN(c2cc(S(=O)(=O)O)ccc2Cl)C(=O)C1N=Nc1ccccc1 (stereo not given)
inactive: Potency [1] | outcome [2] | outcome [20] | outcome [3] | Potency [4] | outcome [5] | Potency [6] | Potency [7] | outcome [9] | max response [10] 8.94% | outcome [11] | outcome [12] | Potency [13] | outcome [14] | Potency [15] | Potency [16]

COc1ccnc(CS(=O)c2nc3cc(OC(F)F)ccc3[nH]2)c1OC (stereo not given)
inactive: Potency [1] | Potency [17] | outcome [20] | outcome [5] | Potency [6] | Potency [7] | Potency [8] | outcome [9] | outcome [11] | outcome [12] | Potency [13] | outcome [14] | Potency [16]

COc1c(N2CCNC(C)C2)c(F)cc2c(=O)c(C(=O)O)cn(C3CC3)c12 (stereo not given)
inactive: Potency [1] | Potency [17] | outcome [20] | Potency [4] | Potency [7] | Potency [8] | outcome [9] | max response [10] 14% | outcome [11] | outcome [12] | Potency [13] | outcome [14] | Potency [15] | Potency [16]

COc1cc(C)nc(-n2nc(C)cc2OC)n1
inactive: Potency [1] | Potency [17] | Potency [18] | outcome [19] | outcome [3] | Potency [4] | Potency [7] | outcome [9] | max response [10] -0.0998% | outcome [11] | outcome [12] | Potency [13] | outcome [14] | Potency [16]

CCOc1c(N2CCOCC2)cnn(C)c1=O
inactive: Potency [17] | outcome [2] | Potency [4] | outcome [5] | Potency [6] | Potency [7] | Potency [8] | outcome [9] | max response [10] 3.38% | outcome [11] | outcome [12] | Potency [13] | outcome [14] | Potency [15] | Potency [16]
